# In all, about 310,000 compounds went through this assay and about 14,000 (4.5%) showed an effect of 50% or more. The effect is printed as a negative number. This is one part of a sample in which strong results are shown more often than they occur.
# Target: human ether-à-go-go-related gene (hERG) potassium channel (human, UniProt Q12809)
# Test: primary screen, population patch clamp on CHO cells stably expressing hERG; higher = less effect of the substance
# 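Further: peak tail current of the secondary pulse compared with the same well before compound.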
# Sequence of human ether-à-go-go-related gene (hERG) potassium channel (Q12809 whole entry, looked up): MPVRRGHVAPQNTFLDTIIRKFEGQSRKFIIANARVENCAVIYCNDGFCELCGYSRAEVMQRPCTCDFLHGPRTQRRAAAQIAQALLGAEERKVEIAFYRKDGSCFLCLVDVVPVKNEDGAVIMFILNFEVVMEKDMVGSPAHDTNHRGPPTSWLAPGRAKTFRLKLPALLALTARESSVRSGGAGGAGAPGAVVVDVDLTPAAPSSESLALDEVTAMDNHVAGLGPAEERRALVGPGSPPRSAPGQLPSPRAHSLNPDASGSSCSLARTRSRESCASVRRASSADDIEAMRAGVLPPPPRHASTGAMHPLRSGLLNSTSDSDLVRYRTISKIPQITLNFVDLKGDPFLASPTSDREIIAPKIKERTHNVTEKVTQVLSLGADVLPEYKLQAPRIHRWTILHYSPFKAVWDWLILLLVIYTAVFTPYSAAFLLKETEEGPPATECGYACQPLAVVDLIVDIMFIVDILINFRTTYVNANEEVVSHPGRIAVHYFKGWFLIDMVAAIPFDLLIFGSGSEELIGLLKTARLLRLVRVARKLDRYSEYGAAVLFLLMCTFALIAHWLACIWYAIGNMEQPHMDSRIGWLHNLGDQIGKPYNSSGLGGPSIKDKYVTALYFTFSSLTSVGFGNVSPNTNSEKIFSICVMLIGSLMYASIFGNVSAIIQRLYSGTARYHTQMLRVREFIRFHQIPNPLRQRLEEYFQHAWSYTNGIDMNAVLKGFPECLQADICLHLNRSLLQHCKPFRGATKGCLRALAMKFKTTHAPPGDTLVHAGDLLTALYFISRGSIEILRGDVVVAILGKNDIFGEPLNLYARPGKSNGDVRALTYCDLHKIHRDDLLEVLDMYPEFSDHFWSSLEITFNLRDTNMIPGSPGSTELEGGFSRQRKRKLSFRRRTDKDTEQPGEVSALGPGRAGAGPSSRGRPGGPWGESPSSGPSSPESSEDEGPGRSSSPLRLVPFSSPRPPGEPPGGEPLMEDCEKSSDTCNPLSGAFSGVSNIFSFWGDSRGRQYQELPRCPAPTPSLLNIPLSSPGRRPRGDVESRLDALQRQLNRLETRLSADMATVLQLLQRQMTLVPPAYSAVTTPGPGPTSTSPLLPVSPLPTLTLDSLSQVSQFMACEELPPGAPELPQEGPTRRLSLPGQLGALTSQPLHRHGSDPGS
row,SMILES,"hERG current change (%, negative = inhibition) at 10uM"
1,CC(=O)NCCC(=O)Nc1nc(-c2cccs2)c(-c2cccs2)s1,-6.66%
2,CCN1CCN(CCCNC(=O)C(=O)c2c(C)[nH]c3ccccc23)CC1,3.67%
3,Cc1cc(C(=O)N2CCN(C/C=C/c3ccccc3)CC2)no1,-14.5%
4,O=C(CN1CCCCC1)Nc1cc(Cl)ccc1Oc1ccccc1,12.5%
5,O=C(CN1CCCC1)NN=C(c1ccccc1)c1ccccc1,-68.3%
6,COc1ccccc1NS(=O)(=O)c1ccc2c(c1)NC(=O)CC(=O)N2,14.5%
7,O=C(CCC1CCN(Cc2ccc(C#CCCO)cc2)CC1)NC1CC1,-46.7%
8,CCN(CC)CCn1c2c(c(SCC(=O)Nc3ccc(C)c(F)c3)nc1=O)CCCC2,-70.1%
9,CC1CC(C)CN(CCCNC(=O)c2csc3c2CCCCC3)C1 (stereo not drawn),-61.2%
10,O=C(NC1CCCC1)C(c1ccncc1)N(Cc1ccco1)C(=O)c1ccc(-c2ccccc2)[nH]1 (stereo not drawn),1.38%
11,O=C(NCc1ccco1)C1CCN(C(=O)c2ccc(Cl)cc2Cl)CC1,-0.217%
12,COc1ccc(NC(=O)CN(C)C(=O)c2ccc(N3CCCCCC3)c([N+](=O)[O-])c2)cc1,-51.6%
13,Cc1ccc(C)c(OCCC(=O)OCC(=O)N2CCN(S(=O)(=O)c3ccc(Cl)cc3)CC2)c1,-29.8%
14,CCn1c(SC(C)C)nnc1C1CCN(S(=O)(=O)c2ccc(OC)cc2)CC1,-20.6%
15,COc1ccccc1/C=C/C=N/NC(=O)CN1CCN(S(=O)(=O)c2ccc(C)cc2)CC1,-50.2%
16,O=C(O)c1ccc(CSc2nnc(-c3ccc(Cl)cc3)o2)cc1,26.5%
17,CC(C)Nc1nnc(SCC(=O)N2CCN(C(=O)c3ccco3)CC2)s1,-2.72%
18,O=C(CCCc1ccccc1)N1CCN(C2CCCCC2)CC1,-70.8%
19,Cc1ccc(NC(=O)CSc2nnc(-c3ccccn3)n2N)cc1F,-48.5%
20,COC(=O)C1C(=O)NC(SC)=C(C#N)C1c1ccccc1 (stereo not drawn),8.09%
21,CCOc1ccc(CCNC(=O)COC(=O)c2ccc(C)c([N+](=O)[O-])c2)cc1OCC,-7.57%
22,COc1cc(NC(=O)c2ccc(F)cc2)c(OC)cc1Cl,3%
23,O=C(CSC1=NCCN1)Nc1ccccc1[N+](=O)[O-],11.2%

row,SMILES,"hERG current change (%, negative = inhibition) at 10uM"
1,Br.C1=C(c2ccccc2)N2CCN=C2S1,-7.6%
2,C=CCn1c(SCc2csc(C)n2)nc2sc3c(c2c1=O)CCCCC3,-8.41%
3,O=C(NCc1ccco1)C1CCN(c2nc3ccccc3n2Cc2ccccc2F)CC1,-66.2%
4,COc1ccc(C(=O)c2sc3nc(-c4ccccc4)ccc3c2N)cc1OC,18.1%
5,CCCCS(=O)CC(COC)OC(=O)c1ccccc1 (stereo not drawn),2.46%
6,Cc1ccc(NC(=O)CCN2CC(C)OC(C)C2)cc1C.Cl (stereo not drawn),19.1%
7,CSc1ncccc1C(=O)NCc1ccccc1Cl,-7.25%
8,Cc1ccccc1C(=O)OC1OC(=O)C(Cl)=C1N1CCOCC1 (stereo not drawn),-20.1%
9,CCOc1cc2[nH]c(=S)n(C3CCN(Cc4ccccc4)CC3)c(=O)c2cc1OCC,17.6%
10,Cc1nc2cc(-c3ccccc3)nn2c(C)c1CCC(=O)N1CCN(c2ccccc2)CC1,-65.7%
11,COc1ccccc1OCCCCCCN1CCN(C)CC1.O=C(O)C(=O)O,-5.83%
12,CC(=O)CC(=O)NC(=NC1CCCCC1)Nc1nc(C)cc(C)n1,7.01%
13,COc1ccc(/C=N\Nc2ncc(F)c(N3CCOCC3)n2)cc1OC,-31.1%
14,CC(C)(C)c1ccc(OCCCNCc2ccccc2)cc1.O=C(O)C(=O)O,-19.5%
15,O=C(NCCS(=O)(=O)N1CCN(c2cccc(Cl)c2)CC1)C1CCCC1,-79%
16,COc1ccc(CNC(=S)N/N=C(/C)c2ccccc2)cc1,-6.47%
17,CCOc1nc(NCCc2ccc(OC)c(OC)c2)nc(N2CCN(c3ccc(OC)cc3)CC2)n1,-3.79%
18,COc1cccc(-c2nc3ccc(O)cc3c(=O)o2)c1,1.21%
19,Cc1cc(=O)n2c3ccccc3n(CC(O)CN3CCN(Cc4ccccc4)CC3)c2c1C#N (stereo not drawn),-62.8%
20,O=C(CCc1c[nH]c2ccccc12)N/N=C/c1ccc2c(c1)OCO2,6.33%
21,Cn1c(SCC(=O)N2CCN(c3ccccc3)CC2)nnc1-c1c[nH]c2ccccc12,-50.5%
22,O=C(CCS(=O)(=O)c1ccc(Br)cc1)N1CCN(c2ccc(Cl)cc2)CC1,-9.11%
23,Cc1ccc(C2(C)NC(=O)N(CC(=O)Nc3ccccc3C(=O)N3CCCCC3)C2=O)cc1 (stereo not drawn),6.74%

row,SMILES,"hERG current change (%, negative = inhibition) at 10uM"
1,CCn1nnc(NC(=O)c2ccc(Br)o2)n1,13.7%
2,O=C(COc1ccccc1Cl)NCCCNC(=O)c1ccco1,2.17%
3,CC(C)CCNC(=O)c1cc(-c2ccco2)nc2ccccc12,6.45%
4,CCn1c(SCC(=O)Nc2nc(C)c(C)s2)nnc1-c1cccnc1,-26.2%
5,CCC(C)(C(=O)NC1CCCCC1)N(Cc1ccco1)C(=O)CC1NC(=O)NC1=O (stereo not drawn),5.88%
6,O=C(Nc1ccccc1)c1ccc(NCC2CCCO2)c([N+](=O)[O-])c1 (stereo not drawn),-2.42%
7,O=C([O-])C(CCCCNS(=O)(=O)c1ccc(F)cc1)NS(=O)(=O)c1ccc(F)cc1.[K+] (stereo not drawn),20.3%
8,O=C(C1=C[C@@H](c2coc3ccccc3c2=O)C[C@@H](OCCCCO)O1)N1CCOCC1,7.47%
9,CSC1=N/C(=C\c2ccccc2F)C(=O)S1,-3.24%
10,Cc1ccc(CN2CCN(CCCc3ccccc3)CC2CCO)cc1 (stereo not drawn),-76.4%
11,CC(=O)N1CCc2cc(S(=O)(=O)NC(CC(C)C)C(=O)N3CCc4ccccc4C3)ccc21 (stereo not drawn),-26.8%
12,O=C(CCc1nnc2n(Cc3ccccc3)c(=O)c3ccccc3n12)NCCN1CCOCC1,-1.06%
13,CCOc1ccc(N(C(C)C(=O)NCc2ccco2)S(C)(=O)=O)cc1 (stereo not drawn),-2.31%
14,CCOC(=O)CN1CCC(c2ccccc2)CC1,-2.19%
15,COc1ccc(C)cc1NC(=O)CCCN1C(=O)C(c2ccccc2)Oc2cccnc21 (stereo not drawn),2.21%
16,CCN(CC)CC(=O)N1c2ccccc2Sc2ccc(Cl)cc21.Cl,-10.3%
17,O=C(OCC(=O)N1CCN(c2ccccc2)CC1)c1cc(Cl)ccc1[N+](=O)[O-],-37%
18,Cc1ccc(-c2nnc(CSc3nnc(COc4ccccc4)n3-c3ccc(C)cc3)o2)cc1,-7.47%
19,Cc1cccc(OCC(O)CN2C(C)(C)CC(O)CC2(C)C)c1C (stereo not drawn),-51.3%
20,Cc1cc(C(F)F)n2ncc(C(=O)NC3CCCCCC3)c2n1,-11.5%
21,Cc1cc(NC(=O)CSCC(=O)N(C)Cc2ccc(Cl)c(Cl)c2)no1,-9.94%
22,Cc1ccc(C(=O)N/C(=C\c2cccc([N+](=O)[O-])c2)C(=O)Nc2cccc(C(=O)O)c2)cc1,15.2%
23,O=C(O)CN(c1ccccn1)S(=O)(=O)c1ccccc1,-8.38%

row,SMILES,"hERG current change (%, negative = inhibition) at 10uM"
1,COc1ccc(CCNS(=O)(=O)c2ccc(Cl)cc2)cc1OC,-6.54%
2,Cc1csc(Nc2ccc(Cl)cc2)[n+]1-c1ccc(Cl)cc1.[Br-],14.9%
3,CCOc1ccc(C(=O)N2CCC(C(=O)c3ccc4c(c3)OCCO4)CC2)cc1,-75.7%
4,Cc1ccc2c(c1)[C@@H]1CN(C)CC[C@@H]1N2C(=O)Nc1cccc(C(F)(F)F)c1,-38.5%
5,CC(C)c1ccc(NC(=O)CNC(=O)Cn2ccc3ccccc3c2=O)cc1,16.7%
6,Cc1ccccc1C(=O)N1CCC(C(=O)Nc2cccc(F)c2)CC1,-3.49%
7,O=C(C[n+]1cc(-c2ccccc2)n2c1CCC2)c1cccs1.[Br-],-3.31%
8,O=C(/C=C/c1cn(-c2ccccc2)nc1-c1ccc2c(c1)OCCO2)NCCO,-51.1%
9,COc1cccc(C(=O)C2CN(C)CC2c2ccc(Cl)cc2)c1 (stereo not drawn),-66.4%
10,COC(=O)c1[nH]c2ccc(C)cc2c1NC(=O)NC1CCCCC1,8.55%
11,COc1cc(N)c(Cl)cc1C(=O)NC1CN2CCC1CC2.Cl.O (stereo not drawn),-11.1%
12,COc1ccc(CCNC(=O)/C(=C/c2cccnc2)NC(=O)c2ccccc2)cc1,-47.2%
13,CCCCOc1ccc(C(=O)Nc2ccc(N3CCN(C)CC3)cc2)cc1,-10.2%
14,CCC(C)NC(=O)Cn1nc(C(F)(F)F)c2c1CCC2 (stereo not drawn),1.83%
15,CCNC(=O)CC1C(=O)N(c2ccc(C)cc2)C(=O)N1CCC(C)C (stereo not drawn),-2.19%
16,Cc1oc2c(c1C(=O)NCc1cccnc1)C(=O)c1ccccc1C2=O,-47%
17,CCOc1cccc2sc(N(CCN(CC)CC)C(=O)c3cccc([N+](=O)[O-])c3)nc12.Cl,-75%
18,CSCCC(=O)N1CCCC(CNC(=O)c2ccc(-c3ccccc3)cc2)C1 (stereo not drawn),-73.2%
19,O=C(c1ccco1)N1CCN(C(c2ccc(F)cc2)c2nnnn2CC2CCCO2)CC1 (stereo not drawn),-13.7%
20,Cc1oc(-c2ccc(Cl)cc2)nc1CSCC(=O)NC1CCN(Cc2ccccc2)CC1,-73.1%
21,O=C1c2oc3ccccc3c(=O)c2C(c2cccc(Br)c2)N1Cc1ccco1 (stereo not drawn),-8.64%
